Data on one sequence can be found in publication PMC7862700, “An all-to-all approach to the identification of sequence-specific readers for epigenetic DNA modifications on cytosine”.

Common to all, as to assay: DAPPL (digital affinity profiling via proximity ligation, sequencing); 10 mM Tris-HCl pH 7.5, 50 mM NaCl, 1 mM DTT, 4% glycerol, room temperature, 30 min; GST-TFs on glutathione beads, 16-mer random dsDNA library, 0.1% formaldehyde crosslink after washing; high values mean tight binding
The target of one assay is T1, FEV (Homo sapiens, UniProt Q99581 1-238).
T1 sequence: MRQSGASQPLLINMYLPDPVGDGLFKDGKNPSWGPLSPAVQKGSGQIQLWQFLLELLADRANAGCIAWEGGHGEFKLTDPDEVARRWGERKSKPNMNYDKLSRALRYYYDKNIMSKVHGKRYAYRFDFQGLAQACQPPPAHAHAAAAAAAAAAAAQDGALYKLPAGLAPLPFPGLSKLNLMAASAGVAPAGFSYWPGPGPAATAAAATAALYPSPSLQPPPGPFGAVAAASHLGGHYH
As to conditions: protein: recombinant; tags: N-terminal GST; dsDNA, one strand shown. In outline: (§1)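 Each value of binding signal is a hexamer's read frequency for a factor divided by the same hexamer's frequency in the tag-only sample. Barcoded, bead-captured GST fusions of human transcription factors made in yeast were pooled with that sample and incubated with 200 nmole of a random double-stranded 16-mer DNA library in Tris/NaCl/DTT/glycerol buffer at room temperature for 30 min. Washing, 0.1% formaldehyde crosslinking, proximity ligation, PCR and Illumina NextSeq500 sequencing followed.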

A further assay deals with ETV5 (Homo sapiens, UniProt P41161 1-510). As to conditions: protein: recombinant; tags: N-terminal GST; dsDNA, one strand shown. In outline: as §1
Sequence of ETV5 (P41161 whole entry): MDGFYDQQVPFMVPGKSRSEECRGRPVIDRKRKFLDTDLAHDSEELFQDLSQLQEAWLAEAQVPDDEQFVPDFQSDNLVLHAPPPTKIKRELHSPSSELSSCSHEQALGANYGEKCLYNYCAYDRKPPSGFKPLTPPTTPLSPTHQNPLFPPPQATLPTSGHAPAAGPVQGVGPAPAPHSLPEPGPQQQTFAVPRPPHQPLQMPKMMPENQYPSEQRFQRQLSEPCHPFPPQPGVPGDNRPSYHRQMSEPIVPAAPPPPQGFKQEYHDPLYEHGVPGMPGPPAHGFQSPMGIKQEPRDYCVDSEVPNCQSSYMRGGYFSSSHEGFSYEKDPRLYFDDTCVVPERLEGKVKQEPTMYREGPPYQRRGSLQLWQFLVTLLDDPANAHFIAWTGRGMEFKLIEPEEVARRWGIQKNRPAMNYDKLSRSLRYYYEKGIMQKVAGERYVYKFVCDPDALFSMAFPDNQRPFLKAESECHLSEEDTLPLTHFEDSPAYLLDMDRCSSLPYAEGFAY
Another assay addresses HSF1 (Homo sapiens, UniProt Q00613 1-529). The following applies: protein: recombinant; tags: N-terminal GST; chain copies: 3; dsDNA, one strand shown. In outline:
as §1

The target in the next assay is T2, SPIC (Homo sapiens, UniProt Q8N5J4 1-248).
T2 sequence: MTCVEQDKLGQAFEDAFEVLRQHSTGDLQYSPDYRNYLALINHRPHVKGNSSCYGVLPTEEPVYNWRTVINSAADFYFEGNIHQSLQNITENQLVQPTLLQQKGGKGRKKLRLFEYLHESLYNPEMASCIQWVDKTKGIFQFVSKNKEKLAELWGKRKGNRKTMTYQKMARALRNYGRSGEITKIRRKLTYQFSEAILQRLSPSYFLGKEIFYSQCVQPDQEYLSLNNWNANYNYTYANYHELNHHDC
As to conditions: protein: recombinant; tags: N-terminal GST; dsDNA, one strand shown. In outline:
as §1

For the next assay, the target named is ELF4 (Homo sapiens, UniProt Q99607 1-663). The following applies: protein: recombinant; tags: N-terminal GST; dsDNA, one strand shown. In outline: as §1
Sequence of ELF4 (Q99607 whole entry): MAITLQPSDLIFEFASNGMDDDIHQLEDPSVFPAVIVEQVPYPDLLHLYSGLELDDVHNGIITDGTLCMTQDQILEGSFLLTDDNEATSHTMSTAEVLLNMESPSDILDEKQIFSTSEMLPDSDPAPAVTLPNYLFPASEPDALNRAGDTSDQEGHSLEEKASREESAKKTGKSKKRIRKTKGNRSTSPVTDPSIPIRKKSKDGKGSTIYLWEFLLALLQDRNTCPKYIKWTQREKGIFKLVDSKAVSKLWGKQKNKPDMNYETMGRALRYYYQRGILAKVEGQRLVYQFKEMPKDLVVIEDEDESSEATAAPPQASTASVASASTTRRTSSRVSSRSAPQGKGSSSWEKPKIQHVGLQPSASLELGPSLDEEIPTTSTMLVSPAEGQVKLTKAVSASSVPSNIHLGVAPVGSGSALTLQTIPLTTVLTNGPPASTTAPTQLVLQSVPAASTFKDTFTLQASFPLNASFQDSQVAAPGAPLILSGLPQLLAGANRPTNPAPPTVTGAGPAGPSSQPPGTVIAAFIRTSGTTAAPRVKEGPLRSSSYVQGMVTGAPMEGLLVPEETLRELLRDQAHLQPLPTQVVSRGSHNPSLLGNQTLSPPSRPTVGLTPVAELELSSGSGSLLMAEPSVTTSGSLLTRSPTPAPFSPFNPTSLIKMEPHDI
A further assay addresses T3, ELK4 (Homo sapiens, UniProt P28324-2 1-405).
T3 sequence: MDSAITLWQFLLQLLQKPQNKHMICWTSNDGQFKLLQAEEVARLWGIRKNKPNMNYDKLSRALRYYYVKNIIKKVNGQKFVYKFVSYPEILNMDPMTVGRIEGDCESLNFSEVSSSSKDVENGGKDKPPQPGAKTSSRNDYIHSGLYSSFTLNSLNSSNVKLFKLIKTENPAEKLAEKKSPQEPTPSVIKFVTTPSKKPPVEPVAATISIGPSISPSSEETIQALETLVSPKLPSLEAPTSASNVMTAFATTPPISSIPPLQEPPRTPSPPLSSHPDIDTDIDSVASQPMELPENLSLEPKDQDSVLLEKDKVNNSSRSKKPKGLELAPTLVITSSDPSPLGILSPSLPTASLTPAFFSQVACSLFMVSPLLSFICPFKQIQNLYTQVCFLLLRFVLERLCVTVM
The following applies: protein: recombinant; tags: N-terminal GST; dsDNA, one strand shown. In outline: as §1

The target in another assay is T4, ETV2 (Homo sapiens, UniProt O00321 1-342).
T4 sequence: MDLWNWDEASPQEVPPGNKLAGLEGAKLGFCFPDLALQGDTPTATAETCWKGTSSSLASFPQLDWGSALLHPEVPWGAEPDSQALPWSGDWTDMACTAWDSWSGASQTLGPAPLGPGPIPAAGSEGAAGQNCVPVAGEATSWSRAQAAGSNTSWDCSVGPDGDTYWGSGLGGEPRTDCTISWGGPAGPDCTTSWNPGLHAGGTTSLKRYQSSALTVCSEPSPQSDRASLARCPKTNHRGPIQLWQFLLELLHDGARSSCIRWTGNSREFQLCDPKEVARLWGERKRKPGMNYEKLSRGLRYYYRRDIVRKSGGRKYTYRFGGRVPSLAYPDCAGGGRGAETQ
The following applies: protein: recombinant; tags: N-terminal GST; dsDNA, one strand shown. In outline:
as §1

The target in another assay is T5, ELF3 (Homo sapiens, UniProt P78545 1-371).
T5 sequence: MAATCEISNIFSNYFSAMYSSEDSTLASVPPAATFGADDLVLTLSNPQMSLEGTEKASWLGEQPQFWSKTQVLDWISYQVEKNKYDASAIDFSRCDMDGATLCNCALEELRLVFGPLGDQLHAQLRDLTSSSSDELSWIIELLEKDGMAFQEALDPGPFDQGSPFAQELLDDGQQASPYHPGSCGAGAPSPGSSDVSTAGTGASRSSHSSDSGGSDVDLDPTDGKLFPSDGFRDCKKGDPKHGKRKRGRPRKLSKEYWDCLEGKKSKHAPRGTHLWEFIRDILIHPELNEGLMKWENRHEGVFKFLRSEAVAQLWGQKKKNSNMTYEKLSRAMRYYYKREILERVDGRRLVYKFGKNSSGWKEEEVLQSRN
As to conditions: protein: recombinant; tags: N-terminal GST; dsDNA, one strand shown. The gist of the method: as §1

The next assay concerns the target CRX (Homo sapiens, UniProt O43186 1-299). The following applies: protein: recombinant; tags: N-terminal GST; dsDNA, one strand shown. The gist of the method: as §1
For the next assay, the target named is ETV1 (Homo sapiens, UniProt P50549 1-477). The following applies: protein: recombinant; tags: N-terminal GST; dsDNA, one strand shown. The gist of the method:
as §1

For a further assay, the target named is T6, ERF (Homo sapiens, UniProt P50548 1-548).
T6 sequence: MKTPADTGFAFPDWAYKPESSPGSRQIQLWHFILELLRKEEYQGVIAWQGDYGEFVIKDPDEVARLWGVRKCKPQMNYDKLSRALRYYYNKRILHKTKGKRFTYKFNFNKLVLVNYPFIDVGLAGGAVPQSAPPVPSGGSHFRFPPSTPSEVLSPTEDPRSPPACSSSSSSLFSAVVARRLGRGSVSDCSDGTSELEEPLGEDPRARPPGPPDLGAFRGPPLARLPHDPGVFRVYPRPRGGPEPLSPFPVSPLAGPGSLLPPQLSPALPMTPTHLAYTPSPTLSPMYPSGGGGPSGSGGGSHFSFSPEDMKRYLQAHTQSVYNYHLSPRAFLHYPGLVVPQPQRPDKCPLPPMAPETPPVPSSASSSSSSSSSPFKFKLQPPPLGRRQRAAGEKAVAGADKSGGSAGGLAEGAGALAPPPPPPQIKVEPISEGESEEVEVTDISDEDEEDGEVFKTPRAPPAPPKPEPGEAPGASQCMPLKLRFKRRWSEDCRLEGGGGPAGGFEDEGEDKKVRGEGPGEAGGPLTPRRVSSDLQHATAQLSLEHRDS
The following applies: protein: recombinant; tags: N-terminal GST; dsDNA, one strand shown. The gist of the method:
as §1

A further assay has as its target T7, ETV3L (Homo sapiens, UniProt Q6ZN32 1-361).
T7 sequence: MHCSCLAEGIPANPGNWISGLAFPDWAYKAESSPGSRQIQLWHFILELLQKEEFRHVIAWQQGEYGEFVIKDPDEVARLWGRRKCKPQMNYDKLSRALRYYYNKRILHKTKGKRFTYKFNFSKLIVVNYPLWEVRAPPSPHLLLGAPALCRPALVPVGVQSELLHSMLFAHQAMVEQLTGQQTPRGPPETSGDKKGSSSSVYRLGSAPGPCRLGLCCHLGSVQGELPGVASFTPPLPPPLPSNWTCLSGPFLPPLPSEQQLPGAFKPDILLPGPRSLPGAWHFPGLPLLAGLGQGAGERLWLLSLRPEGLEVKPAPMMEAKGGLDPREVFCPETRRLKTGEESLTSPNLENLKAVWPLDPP
As to conditions: protein: recombinant; tags: N-terminal GST; dsDNA, one strand shown. In outline:
as §1

In another assay the target is T8, ETS2 (Homo sapiens, UniProt P15036 1-469).
T8 sequence: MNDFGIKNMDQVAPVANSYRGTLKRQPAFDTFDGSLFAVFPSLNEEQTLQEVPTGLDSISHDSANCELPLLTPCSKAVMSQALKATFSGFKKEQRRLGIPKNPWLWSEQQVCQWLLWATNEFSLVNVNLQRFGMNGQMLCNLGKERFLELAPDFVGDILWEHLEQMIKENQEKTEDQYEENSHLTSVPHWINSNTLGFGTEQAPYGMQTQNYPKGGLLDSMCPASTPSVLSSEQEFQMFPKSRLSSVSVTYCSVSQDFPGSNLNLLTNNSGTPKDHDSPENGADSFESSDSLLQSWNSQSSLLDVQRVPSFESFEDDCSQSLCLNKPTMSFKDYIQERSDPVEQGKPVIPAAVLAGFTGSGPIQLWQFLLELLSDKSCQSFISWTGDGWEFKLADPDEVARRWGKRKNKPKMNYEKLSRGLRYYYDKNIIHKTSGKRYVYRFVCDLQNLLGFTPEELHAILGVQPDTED
As to conditions: protein: recombinant; tags: N-terminal GST; dsDNA, one strand shown. The gist of the method: as §1

The target of the next assay is T9, SPDEF (Homo sapiens, UniProt O95238 1-335).
T9 sequence: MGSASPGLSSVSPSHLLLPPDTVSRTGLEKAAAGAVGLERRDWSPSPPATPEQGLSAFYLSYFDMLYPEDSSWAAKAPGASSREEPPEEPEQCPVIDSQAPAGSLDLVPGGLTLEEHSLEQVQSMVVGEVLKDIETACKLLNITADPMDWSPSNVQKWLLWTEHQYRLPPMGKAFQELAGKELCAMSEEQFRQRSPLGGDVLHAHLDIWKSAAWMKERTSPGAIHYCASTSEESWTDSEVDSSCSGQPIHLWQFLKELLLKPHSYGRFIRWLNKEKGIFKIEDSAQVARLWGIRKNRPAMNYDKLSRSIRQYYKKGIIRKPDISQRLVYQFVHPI
The following applies: protein: recombinant; tags: N-terminal GST; dsDNA, one strand shown. The gist of the method:
as §1

The next assay concerns the target T10, ETV7 (Homo sapiens, UniProt Q9Y603 1-341).
T10 sequence: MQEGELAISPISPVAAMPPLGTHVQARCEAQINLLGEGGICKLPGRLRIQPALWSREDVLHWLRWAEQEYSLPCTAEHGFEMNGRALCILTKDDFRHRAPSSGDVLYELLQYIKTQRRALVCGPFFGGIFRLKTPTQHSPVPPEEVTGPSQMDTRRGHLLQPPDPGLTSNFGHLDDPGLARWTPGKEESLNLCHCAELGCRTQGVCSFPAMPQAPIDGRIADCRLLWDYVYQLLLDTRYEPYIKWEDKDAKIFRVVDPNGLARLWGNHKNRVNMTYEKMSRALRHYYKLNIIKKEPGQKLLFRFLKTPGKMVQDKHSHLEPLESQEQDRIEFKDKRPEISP
As to conditions: protein: recombinant; tags: N-terminal GST; dsDNA, one strand shown. In outline: as §1

In the next assay the target is T11, ELF5 (Homo sapiens, UniProt Q9UKW6-2 1-255).
T11 sequence: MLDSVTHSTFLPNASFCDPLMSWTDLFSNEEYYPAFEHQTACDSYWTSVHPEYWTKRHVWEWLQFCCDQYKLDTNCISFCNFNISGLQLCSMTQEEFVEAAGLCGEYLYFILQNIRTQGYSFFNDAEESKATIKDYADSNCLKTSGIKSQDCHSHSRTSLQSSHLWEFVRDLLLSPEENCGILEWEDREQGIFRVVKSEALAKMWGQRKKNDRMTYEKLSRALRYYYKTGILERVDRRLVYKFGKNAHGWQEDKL
As to conditions: protein: recombinant; tags: N-terminal GST; dsDNA, one strand shown. The gist of the method:
as §1

A further assay has as its target T12, ETV3 (Homo sapiens, UniProt P41162-2 1-143).
T12 sequence: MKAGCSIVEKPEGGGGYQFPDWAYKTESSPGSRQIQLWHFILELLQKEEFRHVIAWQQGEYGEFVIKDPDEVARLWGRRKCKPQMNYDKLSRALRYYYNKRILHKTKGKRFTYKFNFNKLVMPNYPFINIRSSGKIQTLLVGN
The following applies: protein: recombinant; tags: N-terminal GST; dsDNA, one strand shown. In outline:
as §1

A further assay addresses ETV6 (Homo sapiens, UniProt P41212 1-452). As to conditions: protein: recombinant; tags: N-terminal GST; dsDNA, one strand shown. The gist of the method:
as §1

Sequence of HSF1 (Q00613 whole entry): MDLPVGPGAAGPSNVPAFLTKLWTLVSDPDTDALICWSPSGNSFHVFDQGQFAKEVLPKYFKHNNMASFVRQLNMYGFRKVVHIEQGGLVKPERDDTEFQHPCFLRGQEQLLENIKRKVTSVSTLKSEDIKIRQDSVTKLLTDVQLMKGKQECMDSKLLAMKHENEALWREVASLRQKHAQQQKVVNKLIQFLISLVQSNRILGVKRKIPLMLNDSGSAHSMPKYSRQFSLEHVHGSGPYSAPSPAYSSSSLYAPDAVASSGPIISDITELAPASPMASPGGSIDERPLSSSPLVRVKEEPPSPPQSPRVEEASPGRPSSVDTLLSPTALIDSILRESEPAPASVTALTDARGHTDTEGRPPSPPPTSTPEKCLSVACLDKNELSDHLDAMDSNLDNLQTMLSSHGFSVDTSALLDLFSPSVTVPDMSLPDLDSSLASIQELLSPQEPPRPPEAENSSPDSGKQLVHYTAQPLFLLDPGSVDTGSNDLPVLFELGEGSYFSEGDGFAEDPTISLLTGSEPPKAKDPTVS
Sequence of ETV6 (P41212 whole entry): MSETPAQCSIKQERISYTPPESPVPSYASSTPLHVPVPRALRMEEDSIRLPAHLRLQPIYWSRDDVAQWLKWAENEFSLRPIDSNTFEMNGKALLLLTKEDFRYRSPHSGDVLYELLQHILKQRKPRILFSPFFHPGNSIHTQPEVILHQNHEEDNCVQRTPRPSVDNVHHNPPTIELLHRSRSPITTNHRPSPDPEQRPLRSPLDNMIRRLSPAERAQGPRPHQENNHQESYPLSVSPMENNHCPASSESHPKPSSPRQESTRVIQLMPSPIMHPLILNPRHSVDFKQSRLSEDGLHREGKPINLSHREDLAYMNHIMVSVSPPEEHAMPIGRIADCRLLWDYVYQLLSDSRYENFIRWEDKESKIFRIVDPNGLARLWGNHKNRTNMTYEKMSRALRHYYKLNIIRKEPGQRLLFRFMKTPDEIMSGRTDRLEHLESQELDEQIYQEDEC
Sequence of CRX (O43186 whole entry): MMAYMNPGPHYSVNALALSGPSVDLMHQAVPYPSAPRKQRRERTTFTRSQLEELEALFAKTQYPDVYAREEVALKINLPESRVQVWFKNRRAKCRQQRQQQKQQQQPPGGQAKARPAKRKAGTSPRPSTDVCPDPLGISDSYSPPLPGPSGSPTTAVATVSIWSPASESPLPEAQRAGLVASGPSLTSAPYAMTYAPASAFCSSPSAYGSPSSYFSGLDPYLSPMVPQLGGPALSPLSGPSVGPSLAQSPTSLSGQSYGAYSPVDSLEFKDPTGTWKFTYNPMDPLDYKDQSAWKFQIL
Sequence of ETV1 (P50549 whole entry): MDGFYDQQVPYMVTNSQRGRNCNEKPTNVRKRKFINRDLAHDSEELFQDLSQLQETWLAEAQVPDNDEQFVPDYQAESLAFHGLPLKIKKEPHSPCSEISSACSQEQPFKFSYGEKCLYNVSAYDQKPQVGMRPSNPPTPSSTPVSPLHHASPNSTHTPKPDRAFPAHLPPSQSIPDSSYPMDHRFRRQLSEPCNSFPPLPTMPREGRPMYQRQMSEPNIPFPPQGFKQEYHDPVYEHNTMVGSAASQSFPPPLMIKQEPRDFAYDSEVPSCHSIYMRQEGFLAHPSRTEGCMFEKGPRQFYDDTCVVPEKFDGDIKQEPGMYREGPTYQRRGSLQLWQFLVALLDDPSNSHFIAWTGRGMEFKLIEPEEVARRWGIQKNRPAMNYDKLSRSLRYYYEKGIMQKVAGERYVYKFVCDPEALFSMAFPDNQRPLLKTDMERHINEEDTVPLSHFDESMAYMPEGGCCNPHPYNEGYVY

Turning to CGAATA, the binding signal in the assay with FEV is 1.16 fold enrichment (6-mer frequency, TF over GST control); with ETV5, 1.07 fold enrichment (6-mer frequency, TF over GST control); in the assay with HSF1, 1.87 fold enrichment (6-mer frequency, TF over GST control); in the assay with SPIC it was 1.26 fold enrichment (6-mer frequency, TF over GST control); with ELF4, 1.11 fold enrichment (6-mer frequency, TF over GST control); with ELK4, 1.25 fold enrichment (6-mer frequency, TF over GST control). For the same sequence, the binding signal was 1.29 fold enrichment (6-mer frequency, TF over GST control) in the assay with ETV2; 1.07 fold enrichment (6-mer frequency, TF over GST control) with ELF3; 1.31 fold enrichment (6-mer frequency, TF over GST control) with CRX; 1.19 fold enrichment (6-mer frequency, TF over GST control) with ETV1; 1.19 fold enrichment (6-mer frequency, TF over GST control) with ERF; 1.2 fold enrichment (6-mer frequency, TF over GST control) with ETV3L. In addition, the binding signal was 1.12 fold enrichment (6-mer frequency, TF over GST control) with ETS2; 1.1 fold enrichment (6-mer frequency, TF over GST control) with SPDEF; 1.18 fold enrichment (6-mer frequency, TF over GST control) with ETV7; 1.11 fold enrichment (6-mer frequency, TF over GST control) with ELF5; 1.21 fold enrichment (6-mer frequency, TF over GST control) with ETV3; 1.18 fold enrichment (6-mer frequency, TF over GST control) in the assay with ETV6.
